31 compounds from PubChem BioAssay AID720706 (Broad Institute, 2013) can be followed below.

“And” between values parts separate entries of the source, which are not always exact repeats. Equal entries are not always repeated. About 5,500 (1.6%) of roughly 350,000 compounds were called active.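 How the source made its calls: active means significant combined selectivity score with lowered wild-type GFP, culture density cut under 30%, mutant RFP and density less affected; inactive means any of these conditions unmet.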 For the sample, actives were picked, then their nearest neighbours and some compounds at random.

This experiment in a line: reduced GFP signal of wild-type E. coli, primary screen, bacterial rRNA inhibitor project, GFP/RFP fluorescence, OD600, single point (AID 720706). Particulars: E. coli WT GFP vs humanized-ribosome RFP mutants, 24 h; GFP signal change (wild-type ribosome): stronger effect = lower value, DMSO median 0, no signal -100; OD600 change: measured here: OD600 growth, DMSO median 0, no signal -100; RFP signal change: measured here: RFP humanized mutant strains, DMSO median 0, no signal -100, concentration not given here.
Turning to `CC(=O)N1C[C@@H]2C(c3ccccc3)[C@H](C1)N2Cc1ccc(F)cc1` (stereo partly drawn), the GFP signal change (wild-type ribosome) is -7.42% (inactive) and -0.918% (inactive); the OD600 change was -6.55% and 0.0005%; the RFP signal change was 2.17% and -0.988%.
As to `COc1ccc(S(=O)(=O)Nc2ccc3c(c2)C(=O)N([C@H](C)CO)C[C@@H](C)[C@@H](CN(C)CC2CCCCC2)O3)cc1`, the GFP signal change (wild-type ribosome) is 3.31% (inactive), the OD600 change is -3.13% and the RFP signal change was -1.7%.
Take `COc1ccccc1-c1n[nH]nc1C1=CC(=O)CC(C)(C)C1`: the GFP signal change (wild-type ribosome) is -4.29% (inactive), the OD600 change turned out to be -12.1% and the RFP signal change is -0.515%.
As to `CC(=O)/C(=N\Nc1ccc(Cl)cc1Cl)Sc1cccc2cccnc12`, the GFP signal change (wild-type ribosome) was -8.55% (inactive), the OD600 change is -0.275% and the RFP signal change is -1.79%.
As for `CCc1nc2ccccc2c(C(=O)OC2CCCCC2=O)c1C` (stereo not drawn), the GFP signal change (wild-type ribosome) was -34.4% (active), the OD600 change was -20.5% and the RFP signal change is 3.94%.
Consider `C[C@@H]1CN([C@H](C)CO)C(=O)Cc2cc(N(C)C)ccc2O[C@H]1CN(C)C(=O)NC1CCCCC1`, for which the GFP signal change (wild-type ribosome) was -0.659% (inactive), the OD600 change worked out at 5.18% and the RFP signal change is -1.29%.
On to `Cc1cc(N2CCN(C)CC2)nc2ccc(NC(=S)N3CCOCC3)cc12`, for which the GFP signal change (wild-type ribosome) was 2.14% (inactive), the OD600 change is 1.93% and the RFP signal change was -1.37%.
`COc1ccc(NC(=O)N2CCC(Cc3ccccc3)CC2)cc1`: the GFP signal change (wild-type ribosome) is -3.82% (inactive), the OD600 change is -5.59% and the RFP signal change came to -1.73%.
In the same order, the values of `Cc1[nH]n(C)c(=O)c1C(=O)c1c(-c2c(Cl)cccc2Cl)noc1C` are 23.4% (inactive), 10.3% and 1.84%.
Regarding `C[C@@H]1CN([C@H](C)CO)S(=O)(=O)c2ccc(C#CC3CC3)cc2O[C@H]1CN(C)C(=O)C1CCCCC1`, the GFP signal change (wild-type ribosome) is -17.1% (inactive), the OD600 change is -48% and the RFP signal change was 15.7%.
For `COc1ccccc1C(=O)NCCC(=O)NCC(c1ccco1)N1CCCCC1` (stereo not drawn), the GFP signal change (wild-type ribosome) is 3.93% (inactive), the OD600 change worked out at 11.1% and the RFP signal change was 2.81%.
In the same order, the values of `CCc1ccc(C2=CC(=O)CC(C)(C)C2=O)cc1` are 9.3% (inactive), 6.63% and 1.11%.
Take `CC1CCc2[nH]c3ccc(C(=O)N(C)CC(=O)Nc4cccc(F)c4)cc3c2C1` (stereo not drawn): the GFP signal change (wild-type ribosome) was -34% (inactive), the OD600 change stood at -74.6% and the RFP signal change was -1.58%.
For `CCCNC(=O)Nc1ccc2c(c1)C(=O)N(C)C[C@H](OC)[C@H](C)CN(Cc1ccncc1)[C@H](C)CO2`, in that order: 1.74% (inactive), 6.36% and -1.58%.
In the same order, the values of `Cc1cccc(NS(=O)(=O)c2ccc(C)c(C(=O)NCC(c3ccccc3)N(C)C)c2)c1` (stereo not drawn) are 4.21% (inactive), 4.97% and 2.06%.
For `CSc1ccc(CN(C)CC(=O)NCc2ccc(F)cc2)cc1`, the GFP signal change (wild-type ribosome) is -30.9% (active), the OD600 change was -24.5% and the RFP signal change was -8.04%.
Take `Cc1cc(SCc2c(F)cccc2Cl)nc(=O)[nH]1`: the GFP signal change (wild-type ribosome) is -15.5% (inactive), the OD600 change was 0.505% and the RFP signal change came out at -0.535%.
In the case of `COc1cccc(NC(=O)N2[C@@H]3CNC[C@H]2C3c2ccc(-c3ccncc3)cc2)c1` (stereo partly drawn), the GFP signal change (wild-type ribosome) is 5.32% (inactive) and -0.155% (inactive); the OD600 change was 9.53% and -0.49%; the RFP signal change is 1.61% and -4.31%.
With `CCn1c(O)c(N=NC(=O)c2cccc(S(=O)(=O)N3CCCCC3)c2)c2ccccc21`, the GFP signal change (wild-type ribosome) was -23.6% (active), the OD600 change was -16.1% and the RFP signal change was found to be -4.79%.
`CCNC(=O)[C@H]1[C@H](CO)[C@H]2Cn3c(ccc(C4=CCCC4)c3=O)[C@@H]1N2S(=O)(=O)c1cn(C)cn1`: the GFP signal change (wild-type ribosome) was 2.88% (inactive), the OD600 change is 2.51% and the RFP signal change is -2.3%.
With `CC1CCCCC12NC(=O)N(CC(=O)OCc1c(F)cccc1Cl)C2=O` (stereo not drawn), the GFP signal change (wild-type ribosome) was -24.1% (active), the OD600 change was -16.3% and the RFP signal change was 0.314%.
With `CCN1CCN(c2nc(Nc3cccc(F)c3)nc(N)c2[N+](=O)[O-])CC1`, the GFP signal change (wild-type ribosome) was 1.28% (inactive), the OD600 change is -14.8% and the RFP signal change is -3.28%.
On to `COc1cc(/C=N/NC(=S)Nc2cccnc2)cc(OC)c1O`, for which the GFP signal change (wild-type ribosome) is 1.59% (inactive), the OD600 change worked out at 0.97% and the RFP signal change was -1.01%.
For the compound `COc1cccc(NS(=O)(=O)c2ccc(-c3coc(C)n3)cc2)c1`, the GFP signal change (wild-type ribosome) was -28.4% (active), the OD600 change was -10.5% and the RFP signal change is 9.54%.
In the case of `C[C@@H]1CN([C@@H](C)CO)S(=O)(=O)c2ccc(C#Cc3cccnc3)cc2O[C@@H]1CN(C)C`, the GFP signal change (wild-type ribosome) is 11% (inactive), the OD600 change stood at 15.5% and the RFP signal change was 0.337%.
Take `C[C@H](CO)N1C[C@H](C)[C@H](CN(C)Cc2ccncc2)Oc2ccc(NC(=O)Nc3ccc(F)cc3)cc2C1=O`: the GFP signal change (wild-type ribosome) was 0.717% (inactive), the OD600 change was -2.2% and the RFP signal change is -2.45%.
On to `COc1ccc2c3c(n(C)c2c1)[C@@H](CO)N(C(=O)CN1CCOCC1)CC31CCN(Cc2ccncc2)CC1`, for which the GFP signal change (wild-type ribosome) was 1.45% (inactive), the OD600 change was 2.53% and the RFP signal change was determined as -1.13%.
Take `Cc1cccc(NC(=O)c2nc(S(=O)(=O)Cc3ccccc3)ncc2Cl)c1`: the GFP signal change (wild-type ribosome) is -14.7% (active), the OD600 change is 11% and the RFP signal change was -6.12%.
Take `Cc1cccc(NC(=S)NCCc2ccc(Cl)cc2)c1C`: the GFP signal change (wild-type ribosome) is -5.8% (inactive), the OD600 change is -24.2% and the RFP signal change was 6.65%.
Turning to `CN(C)c1ccc(/C=C/C(=O)c2ccc(O)cc2)cc1[N+](=O)[O-]`, the GFP signal change (wild-type ribosome) is -22.5% (active), the OD600 change was -13.8% and the RFP signal change is 5.33%.
In the same order, the values of `O=C(C[C@H]1CC[C@@H]2[C@H](COC[C@H](O)CN2Cc2ccc(Oc3ccccc3)cc2)O1)N1CCN(c2ccccc2)CC1` are -14.8% (inactive), -41.1% and 19.9%.
